Compound activity as filed in PubChem.
Rab9 promoter act – activates the Rab9 promoter. Huh7 Rab9 promoter-luciferase reporter, luminescence, 24 h. Potency, µM (highest dose often 9.22 µM), without a hit: top-dose activation, negative = inhibition, usual class: activators. 2.8% of 320,000 active; also: % of control where 0% means no effect; nearly all actives have a fitted effect of over 60% in size
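Huh7 cells stably carrying a Rab9 promoter-luciferase reporter, 1500 cells per well in OP-MEM I with 10% FBS, treated with compound 24 hours at 37C. Luciferase activity read by luminescence after 10 minutes with Amplite reagent.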
ELG1 genotoxic – induces genotoxicity in HEK293T cells with luciferase-tagged ELG1; 1.3% of 330,000 active; AID 504466; HEK293T ELG1-luciferase reporter, luminescence, 16 h; Potency, µM (titrated, usually from 46 µM), without a hit: at the highest dose activity change, positive = activation, hits mostly activators; also: % of control where 0% means no effect; nearly all actives have a fitted effect of over 60% in size
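Cells (2,000/well) expressing the ELG1-luciferase fusion are dosed by pin tool and kept 16 hr at 37 °C, 5% CO2. Signal comes from ONE-Glo luciferase reagent after 30 min at room temperature.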
SMN2 splice enh – increases expression of the SMN2 splice variant; 2.8% of 210,000 active; HEK293 SMN2-luciferase splicing reporter, luminescence, 30-36 h; Potency, µM (top dose mostly 46.1 µM), for inactives: at the top dose activity change, positive = activation, most hits filed as activators; also: % of control where 0% means no effect; nearly all actives have a fitted effect of over 55% in size
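HEK293 cells carry an SMN2 […]–luciferase reporter in which exon 7 inclusion puts luciferase in frame. Cells were plated 10-12 h before compound addition, then incubated 30-36 h at 37C. ONE-Glo luminescence was read; sodium butyrate at 4.5 mM final served as control.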
FLuc counter – inhibits or activates purified firefly luciferase, miR-21 counter-screen; purified FLuc, Km substrates, luminescence inhibition; Potency, µM (series often up to 57.5 µM), inactives show at the top dose activity change, negative = inhibition, hits mostly inhibitors; 6.9% of 360,000 active; AID 588342;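 also: plate controls were vehicle for no effect and reference inhibitor for full effect; nearly all actives have a fitted effect of over 55% in size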
Target sequence (P08659 whole entry, looked up): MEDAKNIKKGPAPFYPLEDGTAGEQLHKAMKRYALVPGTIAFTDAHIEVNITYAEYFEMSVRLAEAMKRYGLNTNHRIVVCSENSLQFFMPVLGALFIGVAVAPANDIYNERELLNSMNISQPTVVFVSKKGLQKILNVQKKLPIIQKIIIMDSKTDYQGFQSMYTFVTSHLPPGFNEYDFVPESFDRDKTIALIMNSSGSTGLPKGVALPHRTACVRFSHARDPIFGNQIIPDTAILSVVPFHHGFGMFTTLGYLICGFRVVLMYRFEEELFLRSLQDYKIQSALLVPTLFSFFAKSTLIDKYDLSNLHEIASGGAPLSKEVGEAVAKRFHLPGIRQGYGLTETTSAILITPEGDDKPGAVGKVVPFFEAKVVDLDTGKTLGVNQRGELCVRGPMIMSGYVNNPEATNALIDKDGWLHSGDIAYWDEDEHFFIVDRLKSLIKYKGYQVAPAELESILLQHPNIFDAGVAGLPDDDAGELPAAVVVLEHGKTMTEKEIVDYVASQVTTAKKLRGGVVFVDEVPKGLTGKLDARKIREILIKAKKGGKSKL
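Purified P. pyralis luciferase, 10 nM final, with Km-level 10 uM D-luciferin and 10 uM ATP in 50 mM Tris acetate pH 7.5, 10 mM Mg acetate, 0.01% Tween-20, 0.05% BSA; 6-point qHTS titration about 60 µM downward; luminescence read.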
NPC1 promoter act – NPC1 promoter activation; Potency, µM (highest dose often 9.22 µM), without a hit: top-dose activation, usual class: activators; AID 485313; Huh7 NPC1 promoter luciferase reporter, 24 h; 2.4% of 320,000 active; also: % of control where 0% means no effect; nearly all actives have a fitted effect of over 60% in size
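Luminescence from an NPC1 promoter-driven luciferase reporter in stably transfected Huh7 cells was measured after 24 h compound treatment at 37 °C, followed by 10 min ambient incubation with luciferase detection reagent.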
Active calls of the source: *; [ ] = another dose, or the depositor's remark. The list is not random: actives were taken first. Their share in the collection is about 7.4%. Calls follow the shape of the dose curve; as a rule, active = well fitted curve in the direction sought with a large enough effect; inconclusive = small, poorly fitted or top-dose-only effect, or another doubt; inactive = no such curve, though single readings can be large; an effect the other way counts as inactive or inconclusive. Potency is read from the fitted curve at half-maximal effect.

For CC(C)(C)c1cc(NCc2ccccn2)n2ncc(-c3ccccc3)c2n1 the results were Rab9 promoter act 16.6%, ELG1 genotoxic -2.4%, FLuc counter 16.9µM* and NPC1 promoter act 23.1%.
CC(=O)Nc1ccc(Nc2ncnc3c2cnn3-c2ccccc2)cc1 was read as Rab9 promoter act inconclusive, ELG1 genotoxic 9.1%, SMN2 splice enh -12.5%, FLuc counter -7.6% and NPC1 promoter act inconclusive.
`CCc1ccc(OCC(=O)N/N=C/c2ccc(OS(=O)(=O)c3ccc(C)cc3)c(OC)c2)cc1` gave Rab9 promoter act -4.3%, ELG1 genotoxic -0.9%, SMN2 splice enh 4.0%, FLuc counter 5.36µM* and NPC1 promoter act -0.7%.
Screening COc1ccccc1OCCNC(=O)c1ccc(C)o1 returned Rab9 promoter act -2.4%, ELG1 genotoxic inconclusive, FLuc counter -17.8% and NPC1 promoter act 7.9%.
Screening Cc1ccc(-c2nnc(COC(=O)c3ccco3)o2)cc1 returned Rab9 promoter act -2.0%, ELG1 genotoxic 13.2%, FLuc counter 13.5µM* and NPC1 promoter act -5.5%.
`O=C(CCN1C(=O)C2CC=CCC2C1=O)Nc1ccc(S(=O)(=O)N2CCCCC2)cc1` (centres undefined) gave Rab9 promoter act -2.0%, ELG1 genotoxic -2.0%, FLuc counter 0.0% and NPC1 promoter act -2.2%.
Screening Cc1ccc(CN2CC(C(=O)Nc3ncccc3C)CC2=O)cc1 (centres undefined) returned Rab9 promoter act 0.9%, ELG1 genotoxic 2.2%, FLuc counter 2.3% and NPC1 promoter act -3.4%.
Screening Cc1ccc(CNc2nc3nc(C)c(Cl)c(C)n3n2)cc1 returned SMN2 splice enh 15.2%.
`COc1ccc(-c2cc(C(=O)N(C)CC(=O)Nc3cccc(F)c3)c3ccccc3n2)cc1` gave Rab9 promoter act -4.1%, ELG1 genotoxic -11.6%, FLuc counter 19µM* and NPC1 promoter act -0.5%.
`COc1ccccc1NC(=O)CSc1nccn1Cc1ccccc1` gave Rab9 promoter act 0.3%, ELG1 genotoxic -0.4%, FLuc counter 0.7% and NPC1 promoter act -1.2%.
C/C=C(/C)C(=O)Nc1cccc(C2=NOC3(C2)C[C@@H](C(N)=O)N(C(=O)c2ccc(OC)cc2)C3)c1 (some centres undefined) was read as Rab9 promoter act 0.6%, ELG1 genotoxic 4.0%, FLuc counter 3.1% and NPC1 promoter act -6.8%.
Screening CO/S(=N\S(=O)(=O)c1ccc(Cl)cc1)c1ccc([N+](=O)[O-])cc1 (centres undefined) returned Rab9 promoter act -7.5%[46.1 µM] and NPC1 promoter act 5.2%[46.1 µM].
`CCOC(=O)N1CCC(N2Cc3cccc(C(=O)Nc4ccc(CC)cc4)c3C2=O)CC1` gave Rab9 promoter act 0.6%, ELG1 genotoxic -15.4%, SMN2 splice enh 6.7%, FLuc counter 12µM* and NPC1 promoter act 0.3%.
For CC1CCCCC12NC(=O)N(CC(=O)N1CCN(Cc3ccc(C#N)cc3)CC1)C2=O (centres undefined) the results were Rab9 promoter act -23.0%, ELG1 genotoxic -3.5%, FLuc counter -1.8% and NPC1 promoter act -16.0%.
CCCCNc1c(-c2cccc(SC3CCCCC3)c2)nc2ccc(Cl)cn12 was read as Rab9 promoter act 0.9%, ELG1 genotoxic -14.0%, FLuc counter -15.7% and NPC1 promoter act -1.6%.
For CSc1ccccc1-c1nnc(-c2ccc(C)cc2)o1 the results were Rab9 promoter act inconclusive, ELG1 genotoxic inconclusive, SMN2 splice enh 10µM*, FLuc counter 1.51µM* and NPC1 promoter act inconclusive.
O=C(NC(=S)Nc1ccccn1)c1cccc([N+](=O)[O-])c1 was read as Rab9 promoter act 1.58µM*, ELG1 genotoxic inconclusive, FLuc counter 23.9µM* and NPC1 promoter act 1.26µM*.
O=C(Nc1ccc2oc(-c3cccnc3)nc2c1)c1ccc2c(c1)OCCO2 was read as Rab9 promoter act 29.2%, ELG1 genotoxic inconclusive, FLuc counter 2.39µM* and NPC1 promoter act 11.0%.
Screening O=C(Nc1ccc(NC(=O)c2cccs2)cc1)c1cccs1 returned Rab9 promoter act inconclusive, ELG1 genotoxic inconclusive, FLuc counter -1.1% and NPC1 promoter act inconclusive.
For COc1ccc(/C=C/C(=O)Nc2ccccc2C(=O)O)cc1OC the results were Rab9 promoter act 0.891µM*, ELG1 genotoxic inconclusive, SMN2 splice enh -26.2%, FLuc counter 0.151µM* and NPC1 promoter act 1.41µM*.
CCOC(=O)c1csc(NC(=O)c2ccc3c(c2)OCCO3)n1 was read as Rab9 promoter act inconclusive, ELG1 genotoxic 1.1%, FLuc counter 3.79µM* and NPC1 promoter act inconclusive.
Screening Cc1csc2nc(CNC(=O)c3ccco3)cn12 returned Rab9 promoter act inconclusive, ELG1 genotoxic 18.4µM*, SMN2 splice enh 20µM*, FLuc counter 16.9µM* and NPC1 promoter act inconclusive.
For COc1ccc(CNS(=O)(=O)c2cc3c(cc2C)n(C)c(=O)c(=O)n3C)cc1 the results were FLuc counter -0.6%.
For Cc1ccc(Cn2c(CNC(=O)c3ccc(Cl)c([N+](=O)[O-])c3)nc3cccnc32)cc1 the results were FLuc counter -9.6%.
Screening Cc1ccc(-c2nc3n(n2)C(c2ccccc2C)C=C(c2ccc(Cl)cc2)N3)cc1 (centres undefined) returned SMN2 splice enh 17.0% and FLuc counter 0.8%.
`Cn1c(-c2ccccc2)c(C#Cc2ccc(N)cc2)c2ccccc21` gave ELG1 genotoxic -2.4%.
For Nc1ccc(C(=O)N2N=C(c3ccccc3)CC2(O)C(F)(F)F)cc1 (centres undefined) the results were Rab9 promoter act 2.4%, ELG1 genotoxic 0.1%, FLuc counter 12µM* and NPC1 promoter act 14.5%.
CCOc1cc(C2C(C(=O)OC)=C(C)NC3=C2C(=O)c2ccccc23)c(Br)cc1O (centres undefined) was read as FLuc counter -11.7%.
C/C(=N\NC(=O)c1cc2c(s1)CCC(C)C2)c1ccc[nH]1 (centres undefined) was read as Rab9 promoter act 1.58µM*, ELG1 genotoxic inconclusive, FLuc counter 0.757µM* and NPC1 promoter act 1.78µM*.
Screening COc1ccc(NC(=O)Cn2nnc(C(=O)NCc3cccs3)c2N)cc1 returned Rab9 promoter act 0.0%, ELG1 genotoxic inconclusive, SMN2 splice enh -16.9%, FLuc counter -0.8% and NPC1 promoter act 0.9%.
Screening CC(C)c1ccc(/C=N/NC(=O)CCNC(=O)c2ccccc2)cc1 returned Rab9 promoter act inconclusive, ELG1 genotoxic 23.4%, FLuc counter 8.49µM* and NPC1 promoter act inconclusive.
Screening COCCn1c(C)cc(/C=N/NC(=O)c2cc3ccccc3cc2O)c1C returned Rab9 promoter act 15.7%, ELG1 genotoxic 1.2%, FLuc counter 15.1µM* and NPC1 promoter act -2.9%.
`Cc1ccc(NC(=O)c2sc3ncn(Cc4cccc(F)c4)c(=O)c3c2C)c(Br)c1` gave FLuc counter -2.6%.
COc1ccc(Nc2ccc(OC)cc2)cc1 was read as Rab9 promoter act inconclusive, FLuc counter 19µM* and NPC1 promoter act inconclusive.
